Source: PMC4336329 (PLoS ONE, 2015)
Screen size: about 310,000 compounds; about 14,000 (4.5%) showed an effect of 50% or more. The effect is printed as a negative number. The sample holds strong results, similar compounds and a random draw of the others, so the mix is not that of the screen.

Each compound was assayed against human ether-à-go-go-related gene (hERG) potassium channel (human, UniProt Q12809) (assay: primary screen, population patch clamp on CHO cells stably expressing hERG; higher = less effect of the substance).
Sequence of human ether-à-go-go-related gene (hERG) potassium channel (Q12809 whole entry, looked up): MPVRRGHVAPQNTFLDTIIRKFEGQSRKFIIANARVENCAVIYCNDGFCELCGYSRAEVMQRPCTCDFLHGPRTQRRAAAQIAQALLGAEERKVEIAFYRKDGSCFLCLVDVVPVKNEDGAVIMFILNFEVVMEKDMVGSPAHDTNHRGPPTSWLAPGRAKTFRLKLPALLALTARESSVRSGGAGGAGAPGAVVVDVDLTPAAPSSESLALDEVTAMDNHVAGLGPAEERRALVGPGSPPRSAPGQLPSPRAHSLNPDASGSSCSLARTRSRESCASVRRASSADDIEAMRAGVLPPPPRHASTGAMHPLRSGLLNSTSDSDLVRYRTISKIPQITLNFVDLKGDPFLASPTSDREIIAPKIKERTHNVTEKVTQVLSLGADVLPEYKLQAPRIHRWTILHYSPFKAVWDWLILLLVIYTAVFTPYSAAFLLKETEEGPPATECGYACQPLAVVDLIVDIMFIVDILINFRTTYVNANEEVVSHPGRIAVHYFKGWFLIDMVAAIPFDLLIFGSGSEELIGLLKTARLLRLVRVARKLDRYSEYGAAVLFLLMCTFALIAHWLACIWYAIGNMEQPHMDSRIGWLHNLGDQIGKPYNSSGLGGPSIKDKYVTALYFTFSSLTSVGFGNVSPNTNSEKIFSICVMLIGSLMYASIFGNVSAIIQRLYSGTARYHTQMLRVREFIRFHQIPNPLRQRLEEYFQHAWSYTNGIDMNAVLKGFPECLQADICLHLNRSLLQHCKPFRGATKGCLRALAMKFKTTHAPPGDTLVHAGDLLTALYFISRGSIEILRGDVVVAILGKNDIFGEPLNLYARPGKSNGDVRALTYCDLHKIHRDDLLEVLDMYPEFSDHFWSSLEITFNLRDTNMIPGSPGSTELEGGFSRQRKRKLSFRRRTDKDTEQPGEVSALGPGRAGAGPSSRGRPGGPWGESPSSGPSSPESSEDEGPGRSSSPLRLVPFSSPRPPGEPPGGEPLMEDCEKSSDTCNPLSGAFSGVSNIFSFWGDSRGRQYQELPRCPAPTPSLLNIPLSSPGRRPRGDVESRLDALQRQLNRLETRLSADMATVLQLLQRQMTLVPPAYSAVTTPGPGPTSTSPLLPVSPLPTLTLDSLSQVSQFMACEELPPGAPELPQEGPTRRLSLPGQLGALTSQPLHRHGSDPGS
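Note: peak tail current of the secondary pulse compared with the same well before compound.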

Row | SMILES | hERG current change (%, negative = inhibition) at 10uM
1 | COc1cc(/C=C(\C#N)C(=O)Nc2cccc(C(=O)O)c2)ccc1OCc1ccc(F)cc1 | 22.6%
2 | Cc1ccc(-n2c(=O)cc(N3CC(C)CC(C)C3)[nH]c2=O)cc1 (centres unmarked) | 23.7%
3 | CC(C)Oc1ccc(S(=O)(=O)N2CCCCC2)cc1NC(=O)CN1C(=O)NC2(CCCC2)C1=O | -2.87%
4 | O=C(Nc1ccc2c(c1)OCCO2)N1CCN(c2ccc(F)cc2)CC1 | -5.49%
5 | Cc1cc(-n2c(=O)c(C#N)cc3c(=O)n4ccccc4nc32)no1 | -17%
6 | O=C(CSc1nnc(NC(=O)c2ccc(F)cc2F)s1)NC1CCCC1 | 17.7%
7 | CC(C)CCNC(=O)C(c1ccco1)N(Cc1ccc(F)cc1)C(=O)c1snc(C(N)=O)c1N (centres unmarked) | -22.4%
8 | Cc1ccccc1COc1ccc(-c2nn[nH]n2)cc1 | 13%
9 | Fc1ccc(N2CN(Cc3cccnc3)CNC2=S)cc1 | 10.7%
10 | Cc1ccc2nc(SCC(=O)Nc3ccc(F)c([N+](=O)[O-])c3)[nH]c2c1 | -2.06%
11 | Cl.O=C(NCCCn1ccnc1)c1ccc(F)cc1 | -2.81%
12 | Cc1cccc(OCC(=O)Nc2ccc3c(c2)nc(CCN2CCN(C)CC2)n3C)c1 | -37.1%
13 | FC(F)(F)c1cccc(-c2nnc3ccc(C(F)(F)F)cn23)c1 | -65.2%
14 | COc1ccccc1N1CCN(Cc2ccc(Cl)cc2Cl)CC1 | -12.7%
15 | CCN1CCN(c2cc(C)nc(-c3ccccc3O)n2)CC1 | -58.9%
16 | Cc1oc(-c2cccc(C(F)(F)F)c2)nc1CN1CCN(c2ccccn2)CC1 | -52.5%

Row | SMILES | hERG current change (%, negative = inhibition) at 10uM
17 | CCOC(=O)c1[nH]c2ccc(OC)cc2c1NC(=O)CCN1CCCC(C)C1 (centres unmarked) | -36.9%
18 | [N-]=[N+]=NC[C@H](Cc1ccccc1)N1CC[C@@H](NC(=O)OCc2ccccc2)CCC1=O | -52.5%
19 | CCCCOCCCn1c(N)c(C(=O)OC(C)COC)c2nc3ccccc3nc21 (centres unmarked) | -9.66%
20 | COc1cc(C(CC(=O)N2CCCC2)c2c(OC)cc(OC)c3ccc(=O)oc23)cc(OC)c1OC (centres unmarked) | 2.42%
21 | O=C(c1ccc(F)cc1)N1CCCC(N2CCN(Cc3ccc4c(c3)OCO4)CC2)C1 (centres unmarked) | -22.2%
22 | S=C(NCc1ccccc1)N1CCN(C2CCCCC2)CC1 | -62.6%
23 | CCN(CC(=O)Nc1cc(C)nn1-c1nc(C)cc(C)n1)Cc1ccccc1 | -42.8%
24 | COc1ccc(S(=O)(=O)N2CCCC(C(F)(F)F)C2)cc1 (centres unmarked) | 10.2%
25 | CCN(C(=O)c1cc2c(=O)[nH]c3ccc(C)cc3c2s1)c1ccc(OC)cc1 | 9.09%
26 | O=c1c(Cl)c(N2CCN(S(=O)(=O)c3ccc(F)cc3)CC2)cnn1-c1cccc(Cl)c1 | -29.4%
27 | CCOC(=O)C1(S(=O)(=O)c2ccc(Cl)cc2)CCN(Cc2ccc(Cl)cc2)CC1 | 14.7%
28 | CC1(CCc2ccccc2)NC(=O)N(CC(=O)N2CC(=O)Nc3ccccc32)C1=O (centres unmarked) | 7.19%
29 | CN(C)S(=O)(=O)N1CCN(C(=O)N2CCCCC2)CC1 | 3.64%
30 | Cc1cccc(Nc2nc(N)nc(CN3CCC(C)CC3)n2)c1C | -37.6%
31 | Cc1sc2nc(SCC(=O)N3CCN(CCO)CC3)n(-c3ccccc3)c(=O)c2c1C | -3.7%
32 | COc1ccc(COC(=O)C2CCN(S(=O)(=O)c3ccc(C)cc3)CC2)cc1 | -7.61%
